# Source: PubChem BioAssay (several laboratories)
# The list is not random: actives were taken first. Their share in the collection is about 1.8%.
# MazF activator – activators of E. coli MazEF toxin-antitoxin RNase, primary screen, biochemical, fluorescence, uHTS; FAM/BHQ RNA-DNA oligo cleavage fluorescence, 5 h; activation, % at 20 µM; actives 0.32% (n = 350,000); in the data active = activation above about 50%
# Target sequence (P0AE70 whole entry, looked up): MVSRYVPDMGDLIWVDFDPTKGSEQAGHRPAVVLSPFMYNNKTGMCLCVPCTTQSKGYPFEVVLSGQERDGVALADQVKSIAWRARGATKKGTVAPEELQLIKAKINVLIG
# PrP UTR inh – inhibition of PrP 5' UTR reporter expression | AID 488862, 2010 | cell-based PrP 5' UTR mRNA reporter, plate reader | actives 0.35% (n = 340,000) | inhibition, % (test concentration not listed); in the data active = inhibition above about 52%; also: 0 = median of the neutral control wells
# PfHsp40 yeast – rescue of yeast from PfHsp40 toxicity, primary screen, S. cerevisiae, ATP luminescence | S. cerevisiae expressing PfHsp40, growth rescue | growth rescue, % at 12.5 µM | actives 0.68% (n = 340,000); in the data active = growth rescue above about 28%, passing the limit was not always enough;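 also: yeast W303a lacking pdr1 and pdr3 grown in galactose medium; growth measured after three days at 30 °C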
# PriA SSB inh – inhibitors of Klebsiella pneumoniae PriA binding to SSB C-terminal tail, primary screen, biochemical, AlphaScreen; AlphaScreen SSBct-PriA binding, biotinylated peptide; inhibition, % at 33 µM; actives 0.6% (n = 430,000); in the data active = inhibition mostly above about 37%, no sharp cut-off; inactive = mostly below about 20%;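 also: plate controls were negative control peptide for no effect and reference peptide for full effect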
# PrPC surface inh – inhibitors of human cell surface prion protein PrPC, primary screen, cell-based, TR-FRET; inhibition, % at 13.8 µM; Major prion protein (Homo sapiens), P04156; actives 0.43% (n = 370,000); TR-FRET read-out; in the data active = inhibition above about 24%; also: 0% = median of the test wells and 100% = reference compound wells
# An asterisk follows results filed as active; . = no result given; + = active, no number; ! = not confirmed by another sample.
SMILES,MazF activator,PrP UTR inh,PfHsp40 yeast,PriA SSB inh,PrPC surface inh
C#CCOCCOCCOCCNc1nc(N2CCOCC2)nc(N2CCN(C(=O)[C@H]([C@@H](C)CC)n3cc(CCCCN)nn3)CC2)n1,-3.2,-14.9,-0.8,3.8,3.6
CCOC(=O)C(=NNc1ccc([N+](=O)[O-])cc1[N+](=O)[O-])C(=O)OCC,.,.,.,90.0*,.
CC(=O)N1N=C(c2ccccc2)CC1c1ccccc1[N+](=O)[O-] (stereo not given),5.2,-18.6,0.0,3.2,-8.4
O=S(=O)(c1ccc(Cl)cc1)N1CCN=C1SCc1cccnc1,-5.8,-21.3,-0.6,-11.8,-5.9
CCOC(=O)c1sc(NCc2ccco2)c(-c2nc3ccccc3s2)c1N,0.0,-33.9,-0.1,11.7,0.8
CN(C)CCCN(C(=O)c1ccc(C(=O)c2ccccc2)cc1)c1nc2cc3c(cc2s1)OCCO3,5.0,-15.8,-0.1,41.0*!,-23.1
CCc1ccc([C@@H]2CC=C(C(=O)O)[C@H](c3ccc(Cl)cc3)N2S(=O)(=O)c2ccc(C)cc2)cc1,-4.3,-10.9,281.0*,-9.7,3.7
Cc1ccc(S(=O)(=O)N2CCN(CC(=O)NC(=O)NCc3ccccc3)CC2)cc1C,95.0*,-13.3,1.2,-7.5,-15.0
CN(C)c1nc(SCc2ccc(Cl)cc2)nc2c1CCCC2,-2.7,-9.0,220.3*,-51.3,-4.5
C=C(C)Cn1c(SCc2cc(=O)[nH][nH]2)nc2sc3c(c2c1=O)CCCC3,.,.,.,26.0,.
O=C(N[C@@H](Cc1ccccc1)C(=O)O)c1ccc(C(F)(F)F)cc1,2.3,-19.6,2.8,-4.2,3.9
O=S(=O)(NN=Cc1ccccc1O)c1ccc(Cl)cc1,.,.,.,-2.0,.
CC(=O)Nc1ccc(S(=O)(=O)NN=c2sc3ccccc3n2C)cc1N,7.3,.,.,.,3.4
Cc1ccc(/C=C2/NC(=O)N(Cc3ccccc3F)C2=O)s1,85.8*,-23.3,-1.3,-18.4,-8.3
COc1ccc(-c2cc(-c3ccccc3)[n+](C)c(-c3ccccc3)c2)cc1,13.1,-28.4,.,-13.1,-12.4
COc1ccc(NC(=O)CSc2ccc(-c3ccccn3)nn2)cc1OC,6.3,-49.8,215.2*,71.9*,-6.1
CCOc1ccc(OCC(=O)Nc2ccccc2C(F)(F)F)cc1,6.8,-27.7,-0.5,-15.9,-2.4
COc1ccc(OC)c(Nc2nc(CC(=O)Nc3ccc4c(c3)OCCO4)cs2)c1,.,.,.,33.0*,.
Cn1cccc1C(CNC(=O)c1ccc(C(C)(C)C)cc1)N1CCCC1 (stereo not given),.,.,.,9.0,.
O=C(COc1ccccc1Cl)Nc1nnc(S(=O)(=O)N2CCCCCC2)s1,1.7,-21.2,-1.6,100.2*,4.8
Cc1nn(-c2ccccc2)c(C)c1C(=O)OCC(=O)Nc1ccccc1C(F)(F)F,3.2,-15.9,-0.9,-4.5,-1.6
Cc1ccc([C@H]2C(C(=O)O)=CC[C@@H](c3ccc(Cl)cc3)N2S(=O)(=O)c2ccc(C)cc2)cc1,-2.9,8.0,46.1*,7.7,-1.5
COCCNC(=O)C1Cc2c(-c3ccc(NC(C)=O)cc3)ccnc2O1 (stereo not given),.,.,.,.,-0.7
CN(C)c1ccc(C=c2c3cc(O)ccc3n3c2cc(-c2ccccc2)[n+]3C)cc1,-18.9,-19.9,294.6*,83.5,-32.7
FC(F)(F)c1ccc(CN2CCN(Cc3ccco3)CC2)cc1,-1.4,-10.4,49.5*,-8.4,-2.2
SMILES,MazF activator,PrP UTR inh,PfHsp40 yeast,PriA SSB inh,PrPC surface inh
CN(C)S(=O)(=O)c1cccc(NC(=O)CSc2cccc3cccnc23)c1,9.4,-7.4,-0.9,65.1*,4.4
CCC(=O)Nc1nnc(S(=O)(=O)N2CCCCCC2)s1,0.0,-9.8,1.0,99.7*,8.4
CC(NC(=O)COc1ccccc1)C(=O)OCC(=O)c1cc2ccccc2o1 (stereo not given),-0.3,-4.8,-0.2,-8.3,-0.3
CCOC(=O)c1cnc(Nc2nc3ccccc3o2)nc1CSc1nnc(C)s1,7.1,-42.3,-0.3,-1.3,2.5
Cc1csc(CN2CCN(C(=O)COc3ccc(Cl)cc3Cl)CC2)n1,.,.,.,-12.0,.
O=C(Nc1cccc2ccccc12)N(c1ccccc1)c1ccccc1,0.5,-22.6,0.5,-15.9,-1.9
CCOC(=O)[C@@H]1[C@H]2COc3ccccc3[C@H]2N2C(=O)N(c3ccc(C(F)(F)F)cc3)C(=O)[C@]12C,7.3,-31.9,92.2*,-7.6,2.2
Oc1ccc(CN2CCCCC2)c2cccnc12,1.6,-20.6,23.6,99.0*,-4.0
Cc1ccc2occ(C(c3nnnn3C3CCCC3)N3CCN(C(=O)c4ccco4)CC3)c(=O)c2c1 (stereo not given),5.6,-26.0,-0.7,-8.6,-3.6
O=c1[nH]c(N/N=C\c2ccc(F)cc2)nc2ccccc12,55.8*,-82.1,-2.7,.,-5.0
C[C@H]1CN([C@@H](C)CO)C(=O)CCCn2nncc2CO[C@@H]1CN(C)Cc1cccc(O)c1,-1.5,.,.,.,-5.6
C=CCC[C@@H](Cc1ccc(F)cc1)C(=O)OC[C@H](Cc1c[nH]c2ccccc12)NC(=O)[C@@H](CC=C)CC(=O)NCCO,8.9,-13.9,32.9*,1.7,-1.5
CC(C)(C)S(=O)(=O)N1C[C@H]2C(=CC[C@@H]3C(=O)N(c4ccccc4)C(=O)[C@@H]32)[C@H]1CCO,-7.9,-29.3,-0.9,-13.3,5.8
CC1C(=O)O[C@@H]2C[C@@H](C)[C@@H]3CCC(=O)[C@@]3(C)[C@@H](O)[C@H]12 (stereo not given in full),-0.6,-18.9,-0.7,6.4,3.2
O=C(N/N=C/c1c(O)n(Cc2ccccc2)c(=O)c2ccccc12)c1cccnc1,-22.5,0.0,431.0*,.,-1.4
Cn1cccc1C(CNC(=O)c1ccc2ccccc2c1)N1CCCC1 (stereo not given),.,.,.,22.0*,.
CC(C)(C)S(=O)(=O)C(C#N)=NNc1ccc(S(N)(=O)=O)cc1,.,.,.,-0.3,.
CCOC(=O)CCCCNC(=O)Nc1ccccc1,0.1,-13.7,-0.2,-7.2,3.3
CC(C)CN=Cc1c(O)c([N+](=O)[O-])cc2oc3c(c12)CCCC3,-59.7,-8.5,484.3*,1.7,-5.4
Brc1ccc(-c2cn3c(n2)CCc2ccc4cccnc4c2-3)cc1,1.5,-1.7,4.2,53.4*,-10.0
Cn1c(CNc2ccc(O)cc2)nc2ccccc21,105.0*,-30.7,0.7,-6.0,-9.2
COc1ccc(C=O)cc1OS(=O)(=O)c1ccc(NC(C)=O)cc1,7.3,-3.8,41.6*,2.5,7.2
O=C(NC[C@H]1CCCN1c1nc2ccccc2o1)c1ccc(-n2cccc2)cc1,.,.,.,29.0*,.
O=C(Nc1cccc(Cl)c1)Nc1cccc(Cl)c1,0.7,-27.4,-1.0,-4.6,6.0
CCN(CC)c1nc(-c2ccccn2)nc(-c2ccccc2)c1C#N,11.8,-51.3,71.4*,-20.8,3.1
SMILES,MazF activator,PrP UTR inh,PfHsp40 yeast,PriA SSB inh,PrPC surface inh
CC(C)N(C(=O)[C@H]1C[C@H](CC(=O)NCc2ccco2)C(=O)N2CCc3c([nH]c4cc(CCC(=O)N(C)C)ccc34)[C@]12C)C(C)C,11.9,-6.6,1.3,6.3,-5.3
O=c1cc[nH]c2c1ccc1c(=O)cc[nH]c12,-6.8,-13.5,-1.0,2.6,9.8
Cc1ccc(-n2nc(-c3ccccc3)cc2Nc2ccccc2N)cc1,2.1,-4.7,-1.2,36.1,-3.2
CCOC(=O)Nc1cc(Br)c2c(c1)OCCO2,0.6,-17.3,-0.4,-14.1,6.5
O=[N+]([O-])c1cccc(S(=O)(=O)NCCCn2ccnc2)c1,-5.8,-30.4,-0.9,52.9*,-12.2
CCOC(=O)CSc1nc2c(c(=O)n1-c1ccc(OCC)cc1)SCC2,-1.3,-15.1,40.4*,-6.6,-1.9
CCN(c1ccc(NS(=O)(=O)c2cc(Cl)ccc2Cl)cc1)C(C)C,-1.9,-17.4,-1.2,39.6*,4.4
O=C1C(=O)N(CCN2CCOCC2)C(c2ccccn2)/C1=C(/O)c1ccc(F)cc1 (stereo not given),5.3,-20.4,54.9*,.,-10.3
